# According to PubChem BioAssay:
# A number with no mark means an inactive call.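 The calls were made as follows, unless noted: active = RAM network inhibition above 8.4% in each of two replicates, 3 SD over the compound average; inconclusive = above 8.4% inhibition in only one replicate; inactive = 8.4% inhibition or less in each replicate.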
# Test: RAM pathway blockade in budding yeast – dse1pr::URA3 reporter, 5-FOA selection, pilot screen (AID 869;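 active = inhibition over a set limit, the all-compound mean plus 3 SD, in both replicate runs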;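 also: 0% = DMSO wells with no growth and 100% = 10 µM 1-NA-PP1 with full growth; RAM network block rescues cells from 5-FOA so hits raise OD615 growth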)
# Details: S. cerevisiae dse1pr::URA3 5-FOA growth, OD615, 2 d; at 10 µM; active compounds read high; strain carries analog-sensitive mutant Cbk1 kinase
row,SMILES,inhibition [%]
1,Cc1oc(-c2cccs2)nc1CS(=O)CC(=O)NCCCN1CC(C)CC(C)C1 (stereo not given),2.27
2,Cc1nc(-c2ccc(S(=O)(=O)N3CCCCCC3)cc2)cs1,0.075
3,O=C(CN1CCN(Cc2ccccc2F)C1=O)NCCN1CCOCC1,1.27
4,O=C(NCCCN1CCc2ccccc2C1)C1CCN(c2nnc(-n3cccc3)s2)CC1,2.08
5,CCOC(=O)N1CCC(NC(=O)c2cc3c(C)nc4ccccc4c3o2)CC1,0.54
6,Cn1c(N)c(C(=O)COC(=O)Cc2ccsc2)c(=O)n(C)c1=O,0.31
7,NC(=O)C1CCN(C(=O)C2CCN(S(=O)(=O)c3ccccc3)CC2)CC1,1.06
8,COc1ccc(OC)c2[nH]c(=O)c(CCNC(=O)c3cc4ccccc4o3)cc12,0.6
9,Cc1ccc2cc(-c3noc(C4CCCO4)n3)c(=O)[nH]c2c1 (stereo not given),0.82
10,CCCCCn1c(N2CCC(Cc3ccccc3)CC2)nc2c1c(=O)[nH]c(=O)n2C,1.22
11,COC(=O)c1[nH]c2cc(OC)ccc2c1NC(=O)c1ccc2c(c1)OCO2,1.74
12,Cc1ccccc1NC(=O)c1ccc(S(=O)(=O)N(C)C)cc1,2.17
13,Cc1cccc(NC(=O)NCCN2C(=O)C3C4C=CC(C4)C3C2=O)c1 (stereo not given),1.83
14,COc1ccc(C2C=C(c3ccc(C)c(C)c3)Nc3ncnn32)c(OC)c1OC (stereo not given),0.775
15,COc1ccc(NC(=O)c2nc3nc(C)cc(C(F)F)n3n2)cc1OC,0.885
16,O=C(CC1(O)C(=O)Nc2ccccc21)c1ccccc1 (stereo not given),0.055
17,CCOC(=O)N1CCN(C(=O)c2cc3cc(Br)ccc3oc2=O)CC1,0.665
18,COc1ccc(OC)c(C2CC(=O)N3CN(c4cccc(Cl)c4C)CSC3=C2C#N)c1 (stereo not given),1.87
19,Cc1ccc(-n2nnc3c(=O)n(CC(=O)NCc4ccco4)cnc32)cc1,3.36
20,CSC1=NCCN1C(=O)C(C)Oc1ccccc1 (stereo not given),0.34

row,SMILES,inhibition [%]
1,COc1ccc(OC)c(N(CC(=O)O)S(=O)(=O)c2ccc(OC)c(OC)c2)c1,2.03
2,CCC(=O)c1cc2c(cc1NC(=O)c1cccs1)OCCO2,1.38
3,CCn1c(C2CC(=O)N(c3ccc(C)c(C)c3)C2)nc2ccccc21 (stereo not given),-0.35
4,C=COCCn1c(-c2nonc2N)nc2ccccc21,1.75
5,O=C(NC1CCCCC1)C(c1ccccc1)N1CCC2(CC1)OCCO2 (stereo not given),1.5
6,CCCCNc1cc(=O)n(C)c(=O)[nH]1,1.55
7,CC1Cn2c(nnc2-c2cccc(N)c2)S1 (stereo not given),1.52
8,Cc1nnc(NC(=O)CSc2nnc(Cc3cccn3C)n2-c2cccc(C(F)(F)F)c2)s1,0.075
9,CCc1c(C)nc(SCC(=O)Nc2ccc(Br)cc2)[nH]c1=O,1.89
10,CCc1nnc(NC(=O)C2Cc3ccccc3C(=O)O2)s1 (stereo not given),1.32
11,CCOCCn1c(CN(Cc2ccccc2)Cc2ccccc2)nc2c1c(=O)n(C)c(=O)n2C,1.48
12,COc1ccccc1-c1cc(N)n(S(=O)(=O)c2ccc(F)c(C)c2)n1,4.39
13,O=C(O)[C@@H](c1ccccc1)N1Cc2ccccc2C1=O,1.13
14,O=C(NCc1cccs1)c1cnc2sccn2c1=O,1.6
15,CC(C)(C)OC(=O)N1CCC(C(N)=O)CC1,0.535
16,Cc1ccc(C2CC(c3ccccc3C)n3nc(N)nc3N2)cc1 (stereo not given),0.77
17,COC(=O)C1CCN(C(c2ccc(OC)c(OC)c2)c2sc3nc(C)nn3c2O)CC1 (stereo not given),-1.08
18,CCOc1ccc(Oc2nc(NCC(C)C)nc(OC)n2)nn1,2.14
19,OC(COc1ccc2ccccc2c1)CN1CCN(c2ccc(F)cc2)CC1 (stereo not given),1.09
20,Cc1ccc(O)c(NC(=O)CCC2CCCCC2)c1,4.25

# Test: RAM signaling pathway blockade in yeast – S. cerevisiae, Pdr1DBD-CYC8 efflux-inhibited sensitized strain, primary screen (AID 1298);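 also: 0% = DMSO untreated cells without growth and 100% = 10 µM 1-NA-PP1 full growth; higher means more yeast growth rescued from 5-FOA killing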
# Details: S. cerevisiae cbk1-as DSE1-URA3 strain, 5-FOA growth OD615, 2 d; at 50 µM; active compounds read high
row,SMILES,RAM network inhibition [%]
1,Cc1oc(-c2cccs2)nc1CS(=O)CC(=O)NCCCN1CC(C)CC(C)C1 (stereo not given),3.39
2,Cc1nc(-c2ccc(S(=O)(=O)N3CCCCCC3)cc2)cs1,1.28
3,O=C(CN1CCN(Cc2ccccc2F)C1=O)NCCN1CCOCC1,1.5
4,O=C(NCCCN1CCc2ccccc2C1)C1CCN(c2nnc(-n3cccc3)s2)CC1,5.45
5,CCOC(=O)N1CCC(NC(=O)c2cc3c(C)nc4ccccc4c3o2)CC1,3.54
6,Cn1c(N)c(C(=O)COC(=O)Cc2ccsc2)c(=O)n(C)c1=O,-0.32
7,NC(=O)C1CCN(C(=O)C2CCN(S(=O)(=O)c3ccccc3)CC2)CC1,0.84
8,COc1ccc(OC)c2[nH]c(=O)c(CCNC(=O)c3cc4ccccc4o3)cc12,7.96
9,Cc1ccc2cc(-c3noc(C4CCCO4)n3)c(=O)[nH]c2c1 (stereo not given),4.44
10,CCCCCn1c(N2CCC(Cc3ccccc3)CC2)nc2c1c(=O)[nH]c(=O)n2C,7.3
11,COC(=O)c1[nH]c2cc(OC)ccc2c1NC(=O)c1ccc2c(c1)OCO2,1.04
12,Cc1ccccc1NC(=O)c1ccc(S(=O)(=O)N(C)C)cc1,2.21
13,Cc1cccc(NC(=O)NCCN2C(=O)C3C4C=CC(C4)C3C2=O)c1 (stereo not given),0.37
14,COc1ccc(C2C=C(c3ccc(C)c(C)c3)Nc3ncnn32)c(OC)c1OC (stereo not given),-1.46
15,COc1ccc(NC(=O)c2nc3nc(C)cc(C(F)F)n3n2)cc1OC,1.05
16,O=C(CC1(O)C(=O)Nc2ccccc21)c1ccccc1 (stereo not given),-1.83
17,CCOC(=O)N1CCN(C(=O)c2cc3cc(Br)ccc3oc2=O)CC1,-1.94
18,COc1ccc(OC)c(C2CC(=O)N3CN(c4cccc(Cl)c4C)CSC3=C2C#N)c1 (stereo not given),2.07
19,Cc1ccc(-n2nnc3c(=O)n(CC(=O)NCc4ccco4)cnc32)cc1,7.68
20,CSC1=NCCN1C(=O)C(C)Oc1ccccc1 (stereo not given),0.46

row,SMILES,RAM network inhibition [%]
1,COc1ccc(OC)c(N(CC(=O)O)S(=O)(=O)c2ccc(OC)c(OC)c2)c1,4.23
2,CCC(=O)c1cc2c(cc1NC(=O)c1cccs1)OCCO2,9.21
3,CCn1c(C2CC(=O)N(c3ccc(C)c(C)c3)C2)nc2ccccc21 (stereo not given),0.57
4,C=COCCn1c(-c2nonc2N)nc2ccccc21,6.18
5,O=C(NC1CCCCC1)C(c1ccccc1)N1CCC2(CC1)OCCO2 (stereo not given),1.43
6,CCCCNc1cc(=O)n(C)c(=O)[nH]1,2.98
7,CC1Cn2c(nnc2-c2cccc(N)c2)S1 (stereo not given),3.44
8,Cc1nnc(NC(=O)CSc2nnc(Cc3cccn3C)n2-c2cccc(C(F)(F)F)c2)s1,3.85
9,CCc1c(C)nc(SCC(=O)Nc2ccc(Br)cc2)[nH]c1=O,3.9
10,CCc1nnc(NC(=O)C2Cc3ccccc3C(=O)O2)s1 (stereo not given),5.85
11,CCOCCn1c(CN(Cc2ccccc2)Cc2ccccc2)nc2c1c(=O)n(C)c(=O)n2C,5.44
12,COc1ccccc1-c1cc(N)n(S(=O)(=O)c2ccc(F)c(C)c2)n1,3.97
13,O=C(O)[C@@H](c1ccccc1)N1Cc2ccccc2C1=O,1.56
14,O=C(NCc1cccs1)c1cnc2sccn2c1=O,0.36
15,CC(C)(C)OC(=O)N1CCC(C(N)=O)CC1,0.06
16,Cc1ccc(C2CC(c3ccccc3C)n3nc(N)nc3N2)cc1 (stereo not given),4.75
17,COC(=O)C1CCN(C(c2ccc(OC)c(OC)c2)c2sc3nc(C)nn3c2O)CC1 (stereo not given),2.68
18,CCOc1ccc(Oc2nc(NCC(C)C)nc(OC)n2)nn1,-1.03
19,OC(COc1ccc2ccccc2c1)CN1CCN(c2ccc(F)cc2)CC1 (stereo not given),1.23
20,Cc1ccc(O)c(NC(=O)CCC2CCCCC2)c1,4.08
